Assay results from the supplement of paper PMC10646978.
± gives the standard deviation.

Tests used:
Conditions in all cases: modulator concentration 10 µM
[1] = tested on: RAW-Dual (murine macrophage reporter line); experiment: NF-kB reporter (SEAP) activity fold change vs agonist alone; higher = enhanced NF-kB activity
Outline: (§1)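 RAW-Dual murine macrophage reporter cells were seeded at 50 000 per well in 384-well plates and pre-incubated 1 hour at 37 °C with compound pin-transferred to 10 μM final. After 1 hour, a PRR agonist was added and cells incubated overnight. Supernatant NF-κB (SEAP, QUANTI-Blue, 620 nm absorbance) and IRF (Lucia luciferase, QUANTI-Luc, luminescence) signals were divided by the mean agonist-only control on the same plate to give fold change. Two replicate plates were averaged, with errors by propagation.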

[2] = tested on: RAW-Dual (murine macrophage reporter line); experiment: IRF reporter (Lucia luciferase) activity fold change vs agonist alone; higher = enhanced IRF activity
Outline: as §1

[3] = tested on: RAW-Dual (murine macrophage reporter line); experiment: viability score (confluency relative to resting cells, overnight) (fraction); higher = more viable, active = viable (0.7 or more)
Outline: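 RAW-Dual macrophages in 384-well plates were treated overnight with compound at 10 μM final. IncuCyte imaging recorded confluency, and IncuCyte software built two confluency masks across every imaged well. The viability score expresses confluency relative to resting cells and was judged against a cutoff, which a compound met only if both masks exceeded 70% of resting cells.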

[4] = agonist: CpG ODN 1826 0.5 ug/mL

| SMILES | NF-kB reporter [1, 4] | NF-kB reporter ([1]; agonist: LPS 0.1 ug/mL) | NF-kB reporter ([1]; agonist: MPLA […]) | IRF reporter ([2]; agonist: 3'3'-cGAMP 10 ug/mL) | IRF reporter ([2]; agonist: LPS 0.1 ug/mL) | IRF reporter ([2]; agonist: MPLA […]) | viability score [3] |
| --- | --- | --- | --- | --- | --- | --- | --- |
| C[C@H](Cc1cc2c(c(C(N)=O)c1)N(CCCO)CC2)NCCOc1ccccc1OCC(F)(F)F | 1.2 ± 0.2 | 1.09 ± 0.29 | 1.03 ± 0.057 | 0.732 ± 0.058 | 1.05 ± 0.26 | 0.893 ± 0.2 | 0.998 (active) |
| CC(=O)Nc1ccc(NC(=S)NC(=O)C=Cc2ccc(Cl)cc2)cc1 | 1.08 ± 0.069 | 1.09 ± 0.096 | 0.946 ± 0.025 | 0.838 ± 0.089 | 0.932 ± 0.1 | 0.787 ± 0.22 | 0.991 (active) |
| CNC1(C)C2CCC(C2)C1(C)C.Cl (centres undefined) | 0.914 ± 0.23 | 0.931 ± 0.058 | 0.961 ± 0.061 | 0.911 ± 0.078 | 1.1 ± 0.24 | 1.06 ± 0.12 | 1 (active) |
| CC(C=CC1=C(C)CCCC1(C)C)=CC=CC(C)=CC(=O)O | 1.29 ± 0.11 | 0.943 ± 0.078 | 1.01 ± 0.1 | 0.568 ± 0.031 | 1.1 ± 0.14 | 0.904 ± 0.19 | 0.986 (active) |
| CC(C)(C)C1(O)CC(C(F)(F)F)=NN1C(=O)c1ccc([N+](=O)[O-])cc1 (centres undefined) | 0.644 ± 0.056 | 0.79 ± 0.095 | 1.01 ± 0.035 | 1.38 ± 0.13 | 1.13 ± 0.14 | 1.66 ± 0.33 | 0.941 (active) |
| COc1ccc(C=NNC(=O)c2ccc(CN3CCOCC3)cc2)cc1[N+](=O)[O-] | 1.01 ± 0.085 | 1.06 ± 0.089 | 0.961 ± 0.067 | 1.04 ± 0.039 | 1.47 ± 0.14 | 1.28 ± 0.11 | 0.988 (active) |
| Cc1cccc(C)c1OCC(C)N.Cl (centres undefined) | 1.17 ± 0.25 | 1.25 ± 0.23 | 0.953 ± 0.058 | 0.89 ± 0.061 | 1.33 ± 0.29 | 1.04 ± 0.13 | 0.968 (active) |
| COC1CCN(C2CCN(S(=O)(=O)c3ccccc3)CC2)CC1 | 0.839 ± 0.077 | 1.01 ± 0.082 | 0.977 ± 0.062 | 0.981 ± 0.065 | 1.08 ± 0.14 | 1.03 ± 0.23 | 1.01 (active) |
| Cl.O=C1c2cccc3c2[C@H](CCC3)CN1[C@@H]1CN2CCC1CC2 | 1.03 ± 0.17 | 0.655 ± 0.053 | 0.823 ± 0.11 | 0.582 ± 0.022 | 0.918 ± 0.17 | 0.987 ± 0.12 | 0.974 (active) |
| CN1CC(=O)N2[C@H](c3ccc4c(c3)OCO4)c3[nH]c4ccccc4c3C[C@@H]2C1=O | 0.821 ± 0.2 | 1.05 ± 0.23 | 0.976 ± 0.056 | 0.869 ± 0.026 | 1.01 ± 0.24 | 0.922 ± 0.08 | 0.981 (active) |
| CCN(CCO)CCCC(C)Nc1ccnc2cc(Cl)ccc12.O=S(=O)(O)O (centres undefined) | 0.877 ± 0.037 | 0.984 ± 0.08 | 1.44 ± 0.24 | 0.984 ± 0.049 | 1.08 ± 0.28 | 1.15 ± 0.42 | 1 (active) |
| CNC(C)CCC=C(C)C.CNC(C)CCC=C(C)C (centres undefined) [Prestw-1023] | 1.07 ± 0.082 | 0.976 ± 0.12 | 1.01 ± 0.16 | 1 ± 0.047 | 1.17 ± 0.16 | 1.23 ± 0.28 | 1.04 (active) |
| CCN(CC)c1ccc(C=NNC(=O)c2ccncc2)c(O)c1 | 2.56 ± 0.2 | 1.66 ± 0.13 | 5.41 ± 0.24 | 0.888 ± 0.12 | 1.29 ± 0.084 | 1.35 ± 0.14 | 0.695 (inactive) |
| CN1CCN(C(=O)C(C)(c2ccccc2)c2ccccc2)CC1 | 0.804 ± 0.063 | 1.1 ± 0.062 | 0.946 ± 0.056 | 0.981 ± 0.039 | 1.22 ± 0.13 | 1.08 ± 0.17 | 1 (active) |
| Cc1cc(OCC(=O)NCCn2nc(C3CC3)ccc2=O)cc(C)c1Cl | 0.861 ± 0.2 | 1 ± 0.055 | 1.01 ± 0.064 | 0.956 ± 0.039 | 0.823 ± 0.14 | 1.01 ± 0.26 | 0.778 (active) |
| CCOC(=O)C(C)N(c1ccc(OC)cc1)S(C)(=O)=O (centres undefined) | 0.99 ± 0.056 | 0.985 ± 0.071 | 0.905 ± 0.053 | 1.07 ± 0.053 | 1.22 ± 0.083 | 1.12 ± 0.27 | 0.977 (active) |
| CCc1cc(=O)oc2cc(OCC(=O)OC(C)C)ccc12 | 0.827 ± 0.064 | 0.857 ± 0.042 | 1.11 ± 0.096 | 1.04 ± 0.048 | 1.44 ± 0.096 | 1.73 ± 0.24 | 1 (active) |
| OC1(c2ccc(Cl)c(C(F)(F)F)c2)CCN(CCCC(c2ccc(F)cc2)c2ccc(F)cc2)CC1 | 0.101 ± 0.0057 | 0.173 ± 0.12 | 0.103 ± 0.0063 | 0.0719 ± 0.0038 | 0.145 ± 0.11 | 0.0408 ± 0.004 | 0.0235 (inactive) |
| O=C(C=Cc1cc([N+](=O)[O-])ccc1O)c1ccc(Cl)cc1 | 0.614 ± 0.052 | 0.81 ± 0.046 | 1.26 ± 0.21 | 0.496 ± 0.023 | 1.28 ± 0.074 | 1.25 ± 0.11 | 0.983 (active) |
| CC(C)OC(=O)c1c(NC(=O)C2CC=CCC2C(=O)O)sc2c1CCCC2 (centres undefined) | 0.92 ± 0.12 | 0.999 ± 0.056 | 0.901 ± 0.054 | 0.965 ± 0.024 | 1.29 ± 0.18 | 1.14 ± 0.28 | 1.01 (active) |
| O=C1c2ccccc2-c2nc3ccccc3n21 | 0.969 ± 0.17 | 1.24 ± 0.11 | 1.14 ± 0.12 | 0.983 ± 0.033 | 1.05 ± 0.21 | 1.28 ± 0.16 | 0.856 (active) |
| CN(C)CCCN1c2ccccc2Sc2ccc(Cl)cc21.Cl | 0.377 ± 0.029 | 0.997 ± 0.096 | 1.87 ± 0.041 | 1.07 ± 0.073 | 1.13 ± 0.1 | 1.37 ± 0.17 | 0.306 (inactive) |
| CC1(C)Cc2c(sc3nc(SCC(N)=O)n(CCc4ccccc4)c(=O)c23)CO1 | 0.815 ± 0.07 | 0.814 ± 0.054 | 0.927 ± 0.1 | 1.02 ± 0.054 | 1.24 ± 0.084 | 1.3 ± 0.11 | 1.01 (active) |
| c1ccc(-c2cc3c4cccn4ccn3c2)cc1 | 1.03 ± 0.1 | 0.87 ± 0.068 | 0.848 ± 0.085 | 0.31 ± 0.029 | 1.29 ± 0.21 | 1.32 ± 0.39 | 1.04 (active) |
| O=C(NC(=S)Nc1cccc([N+](=O)[O-])c1)c1cccc(I)c1 | 0.944 ± 0.1 | 1.08 ± 0.072 | 0.985 ± 0.044 | 0.794 ± 0.1 | 1.09 ± 0.14 | 1.02 ± 0.17 | 1 (active) |
| Br.COc1ccc2c3c1O[C@H]1C[C@@H](O)C=C[C@@]31CCN(C)C2 | 0.95 ± 0.071 | 1.03 ± 0.052 | 0.947 ± 0.024 | 0.912 ± 0.08 | 0.995 ± 0.042 | 1.11 ± 0.14 | 1.01 (active) |
| O=C(O)c1ccc(-n2nc(-c3ccccc3O)nc2-c2ccccc2O)cc1 | 0.749 ± 0.082 | 0.917 ± 0.1 | 1.11 ± 0.13 | 0.902 ± 0.042 | 1.31 ± 0.14 | 1.49 ± 0.15 | 0.988 (active) |
